An excerpt weighted towards active compounds, which were near 4.4% of everything screened.
TRHR enhancer – allosterically enhances the human TRH receptor; P34981; TRHR cells, fluo-8 calcium fluorescence, EC20 TRH enhancement; enhancement, % at 2 µM; 0.66% of 360,000 active; in the data active = enhancement above about 30%
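Enhancer read-out: after compound pinning and an initial kinetic agonist-mode read, an EC20 of TRH (10 nM final) was injected and fluo-8 calcium signal (Ex 480/Em 530) followed at 1 s/cycle for 100 cycles in TRHR-expressing cells.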
USP1-UAF1 inh – USP1/UAF1 (human) deubiquitinase inhibition | recombinant USP1/UAF1, Ub-Rhodamine cleavage fluorescence | Potency, µM (titrated, usually from 57.1 µM), usual class: inhibitors | 0.23% of 390,000 active | AID 743255; active = well fitted inhibition curve with a large enough effect; inconclusive = small, poorly fitted or top-dose-only effect; inactive = no such curve, though single readings can be large or run the other way; note: nearly all actives have a fitted effect of over 60% in size
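High-throughput fluorogenic screen: 1nM USP1/UAF1 complex, Ub-Rho substrate 150nM final, 50mM HEPES pH 7.8 with 0.5mM EDTA, 0.1 mg/ml BSA, 1mM TCEP and 0.01% Tween-20.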
D1 antagonist – antagonists of human D1 dopamine receptor; activity change, negative = inhibition, % at 10 µM; 3.2% of 360,000 active; P21728; HEK293 TREx D1 cells, calcium flux, dopamine EC80; stronger effect = lower value; AID 504652; in the data active = activity change below about -30%
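Calcium flux readout: force-coupled, inducible Hek293 Trex D1 line, cells induced overnight at 30 C with tetracycline, dye-loaded 30–90 min at RT. Antagonism scored against EC80 dopamine challenge given 180 s after compound.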
D1 ag – activates the human D1 dopamine receptor; P21728; HEK293 T-REx D1 cells, calcium flux, agonist mode; activation, % at 2 µM; AID 504660; 1% of 360,000 active
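Agonism was scored from calcium flux recorded over 180 s (1 read/s) after pintool compound addition, following a 10-cycle baseline. Cells were inducible force-coupled HEK293 TREx D1, plated overnight at 30 C and loaded with no-wash calcium dye.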
D1 PAM – potentiators of human D1 dopamine receptor. 0.036% of 360,000 active. AID 504651. potentiation, % at 10 µM. HEK293 TREx D1 cells, calcium flux, dopamine EC20 potentiation. P21728; in the data active = potentiation above about 30%
TRHR agonist – activates the human TRH receptor. activation, % at 2 µM. 0.18% of 360,000 active. TRHR cells, calcium flux fluo-8, FDSS agonist mode. P34981. AID 493084
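Read-out: compound-evoked intracellular calcium rise in TRHR cells, fluo-8 dye, kinetic FDSS fluorescence at 1 s/cycle following a 10-cycle baseline. Cells cultured overnight before dye loading (30 min–1.5 h, RT).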
Of the large screens only hits and unclear results are named; the others gave an inactive call. Cut-off read from the data, not from the text of the source, unless noted: active = activation above about 30%; inactive = the rest.

CCCS(=O)(=O)N1CCN=C1SCc1cccc(C)c1	D1 antagonist -30
CC(C)c1ccc(CNc2n[nH]c(-c3ccco3)n2)cc1	USP1-UAF1 inh inconclusive
Cc1ccc(Cl)cc1N1CCN(C(=O)c2cnn(C)c2C2CCN(C(=O)OC(C)(C)C)CC2)CC1	none
CCOC(=O)C1=C(C)NC2=C(C(=O)c3ccccc32)C1c1ccc([N+](=O)[O-])o1 (centres undefined)	D1 antagonist -73
CCSc1nnc(NC(=O)Cc2ccc(OC)cc2)s1	D1 antagonist -47
O=C(Cn1nc(C(=O)O)c2ccccc2c1=O)Nc1cc(C(F)(F)F)ccc1-n1cncn1	none (no result: D1 PAM)
COc1ccc(-n2ncc3c(SCC(=O)N4CCN(c5ccccc5OC)CC4)ncnc32)cc1	D1 antagonist -53
CCc1ccc(NC2=CC(=O)C(=O)c3ccccc32)cc1	USP1-UAF1 inh 28.2µM
COc1ccc(C2=CC3=C(Br)C(=O)C(C)(O)C(=O)C3=CO2)cc1 (centres undefined)	USP1-UAF1 inh 35µM
COCCCNCCOCCOc1ccc(Cl)cc1C(C)(C)C	D1 ag 38
CCOc1ccc(CNC(=O)c2oc3c(c2C)-c2nn(Cc4cccc(Cl)c4)cc2CC3)cc1	none
CCc1cc(=O)oc2cc(C)cc(OCC(=O)N3CCC(C(=O)NC(C)C)(c4ccccc4)CC3)c12	D1 antagonist -37.5
CCN(CC)CCNC(=O)c1ccc2c(=O)n3nc(Nc4ccccc4)sc3nc2c1	none
CCN(Cc1ccccc1)S(=O)(=O)c1ccc(C(=O)N(CCCN(C)C)c2nc3ccc(F)cc3s2)cc1	none
COC(=O)c1ccccc1NC(=O)NC1CCCCC1	D1 antagonist -44
COc1ccc(C2CC(c3ccco3)n3ncnc3N2)cc1 (centres undefined)	TRHR enhancer 36.5
Cc1ccc(NC(=O)CN2C(=O)COc3ccc(S(=O)(=O)N4CCCC4)cc32)c(C)c1	D1 antagonist -47.3
O=c1[nH]c(=O)n(CCO)c2nnn(Cc3ccccc3)c12	D1 antagonist -31
COC(=O)c1cc(=O)n(Cc2ccco2)c(=Nc2ccc(F)cc2)s1	D1 antagonist -35
O=C(CSc1ncc2c(n1)-c1ccccc1N(Cc1ccccc1)S2(=O)=O)Nc1ccccc1	none
O=S(=O)(NCC1CCCO1)c1cccc(C(F)(F)F)c1 (centres undefined)	D1 antagonist -46
Cc1ccc(OCc2nnc(SCC(=O)Nc3ccccc3C(C)C)o2)cc1	none
O=C(NNC(=O)c1ccc(NC(=O)c2ccccc2)cc1)c1ccccc1	D1 ag 59
Cc1cccc(N2C(=O)CN=C2Nc2nc(C)cc(C)n2)c1	D1 antagonist -32
Cc1oc(-c2ccccc2Cl)nc1CN1CCCC1c1ccc(F)cc1 (centres undefined)	none
CC(=O)c1cc(C#N)c(NCc2ccccc2)nc1C	none
Cc1ccccc1CNC(=O)Cn1ncn2nc(-c3cccs3)cc2c1=O	D1 antagonist -35.8
O=C(Nc1cc(C(F)(F)F)ccc1Cl)C(Sc1nnc(-c2cccs2)o1)c1ccccc1 (centres undefined)	D1 antagonist -45
COCCCNC(=S)N1CCN(c2ccc([N+](=O)[O-])cc2)CC1	D1 antagonist -33
COc1cccc(/C=N/NC(=O)CC(=O)NCCc2ccccc2)c1OC	TRHR enhancer 33
Cc1ccc(NC2=C(NCCO)C(=O)c3ccccc3C2=O)cc1	USP1-UAF1 inh 14.1µM
CN(Cc1ccco1)C(=O)CSc1nn2c(=O)c(C(C)(C)C)nnc2s1	none (no result: TRHR enhancer, D1 antagonist, D1 ag, D1 PAM, TRHR agonist)
Nc1c(C(=O)NC2CC2)sc2nc3c(c(-c4ccco4)c12)CC/C3=C/c1ccco1	USP1-UAF1 inh 28µM
Cc1cc(Nc2cccc([N+](=O)[O-])c2)n2c(nc3ccccc32)c1C#N	D1 antagonist -34.8
O=S(=O)(c1ccc2c(c1)OCCO2)N1CCN(S(=O)(=O)c2c(F)ccc(O)c2F)CC1	none (no result: USP1-UAF1 inh)
COc1cccc(NC(=O)N(CCCN2CCOCC2)C(C)c2cc3cccc(OC)c3o2)c1 (centres undefined)	none
CCc1nc(=O)c(-c2ccccc2)c(C)n1-c1ccccc1	TRHR enhancer 37
